Source: PubChem BioAssay (NCI)
This is part of a sample that, as a whole, favours compounds with a hit. Of some 83,000 tested, about 20% had one in any assay.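 Compound tested at a single concentration for 48 hours in 96-well plates; a percent growth value below 10 was scored as active.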 A number with no mark means an inactive call. Active and inactive are the calls of the source.

test system: HL-60(TB) leukemia; assay: NCI-60 one-dose screen, 48 h (100 = growth as untreated, 0 = no growth, -100 = all killed); details: 10 µM unless noted

Row | Structure (SMILES) | growth
1 | CN1C(=O)N(C)C2SC(N/N=C/c3cccs3)=NC21 (stereo not given) | -19.5% (active)
2 | O=C(CNc1nc(-c2ccccc2)cs1)Nc1cccc(Cl)c1 | -2.63% (active)
3 | CN(C)c1ccnc(CNCCSC2(c3ccc(C(F)(F)F)cc3)c3ccccc3CCc3ccccc32)c1 | -41.9% (active)
4 | O=[N+]([O-])c1cccc(-c2nnc3c(/C=C/c4ccc(F)cc4)nc4ccccc4n23)c1 | 92.7%
5 | CCCSc1nc(NCCc2c[nH]c3ccccc23)c(C#N)c(-c2ccc(OC)cc2)n1 | 40.7%
